# ChEMBL document CHEMBL1961873, “Compounds: GSK PKIS; Assays: Nanosyn kinase panel” (2012)
# Target: Mitogen-activated protein kinase 3 (Homo sapiens) (UniProt P27361);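 further: values are mean percent inhibition of MAPK3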
# Details: at 1 µM
# Chain of Mitogen-activated protein kinase 3 (Homo sapiens) (P27361 whole entry): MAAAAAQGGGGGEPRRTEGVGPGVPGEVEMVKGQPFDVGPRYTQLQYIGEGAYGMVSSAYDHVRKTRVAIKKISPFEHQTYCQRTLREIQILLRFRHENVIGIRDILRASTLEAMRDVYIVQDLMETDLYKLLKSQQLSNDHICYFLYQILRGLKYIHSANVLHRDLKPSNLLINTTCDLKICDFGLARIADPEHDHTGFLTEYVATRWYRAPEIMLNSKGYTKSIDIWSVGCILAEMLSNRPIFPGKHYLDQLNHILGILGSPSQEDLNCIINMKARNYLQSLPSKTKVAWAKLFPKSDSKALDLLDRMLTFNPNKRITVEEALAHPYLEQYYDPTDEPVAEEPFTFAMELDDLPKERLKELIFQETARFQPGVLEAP
row,Compound,inhibition [%]
1,ON=C1CCc2cc(-c3nc(C4CCNCC4)[nH]c3-c3ccncc3)ccc21,0.97
2,O=C1Nc2ccc(-c3cccnc3)cc2C1=Cc1cc(Br)c(O)c(Br)c1,1.77
3,CCOc1nccc2c1nc(-c1nonc1N)n2CC,3.56
4,c1ccc(Cc2nc3ccc(Nc4ncnc5ccccc45)cc3[nH]2)cc1,4.11
5,O=C(Nc1ccc(Oc2ccc3[nH]c(NC(=O)c4ccco4)nc3c2)cc1)Nc1cc(C(F)(F)F)ccc1F,2.24
6,FC(F)(F)c1ccc(-c2nn3ncccc3c2-c2ccnc(Nc3ccc4c(c3)OCCO4)n2)cc1,3.1
7,COc1cc2ncnc(Nc3ccc(C)c(O)c3)c2cc1OC,7.04
8,c1ccc(Nc2ncc(-c3ccccc3)o2)cc1,4.13
9,Cc1ccc(NC(=O)CC2CC2)cc1-c1ccc(C(=O)NCC2CC2)cc1,3.92
10,OCc1ccc(-c2nc(-c3ccccn3)c(-c3ccc4c(c3)OCO4)[nH]2)cc1,1.38
11,Cc1ccc(Nc2ccnc(Nc3cccc(C(N)=O)c3)n2)cc1O,5.1
12,CN(c1ccc(NC(=O)Nc2ccc(OC(F)(F)F)cc2)cc1)c1ccnc(Nc2cccc(S(N)(=O)=O)c2)n1,3.33
13,CN(C)C(=O)O[C@@H]1CN[C@@H](C#Cc2cc3ncnc(Nc4ccc(OCc5cccc(F)c5)c(Cl)c4)c3s2)C1,1.36
14,NS(=O)(=O)c1ccc(Nc2cc(-c3cccc(O)c3)n[nH]2)cc1,3.73
15,Cc1ccc2c(-c3ccnc(Nc4cccc(C(F)(F)F)c4)n3)c(-c3ccccc3)nn2n1,8.27
16,COC(=O)Nc1nc2cc(Oc3ccc(NC(=O)Nc4cccc(Br)c4)cc3)ccc2[nH]1,3.83
17,N#Cc1c(NC(=O)c2ccccc2F)sc2c1CCCC2,-1.26

row,Compound,inhibition [%]
1,CN(C)CCCn1c(-c2nonc2N)nc2cnccc21,2.88
2,NS(=O)(=O)c1ccc(-c2cc3ccncc3cc2OCc2ccccc2)cc1,3.1
3,NS(=O)(=O)c1cccc(-c2cc3ccncc3cc2OCc2ccccc2)c1,4.26
4,N#Cc1cccc(Nc2nccc(-c3cnn4ncccc34)n2)c1,35.8
5,COc1cccc(-n2nc(C)c3c(N/N=C(\C)c4ccncc4)ncnc32)c1,-1.26
6,Oc1cccc(-c2nc(-c3ccccc3)[nH]c2-c2ccncc2)c1,5.5
7,COc1cccc(-n2ncc3c(N/N=C/c4ccc(C)cc4)ncnc32)c1,3.26
8,COc1cccc(-n2ncc3c(N/N=C/c4ccc(S(C)(=O)=O)cc4)ncnc32)c1,1.55
9,NC(=O)c1sc(-n2cnc3ccccc32)cc1OCc1ccccc1Br,4.22
10,Cc1cc(O)cc(C)c1/C=C/c1cncc(C(=O)N(C)C)c1,2.75
11,COc1cc(/C=N/Nc2ncnc3c2cnn3C(C)C)ccc1O,2.88
12,NS(=O)(=O)c1ccc(N/N=C2\C(=O)Nc3ccc(Cl)cc32)cc1,4.54
13,Cc1cc(Cl)cc2c1NC(=O)C2=NNc1ccc(S(N)(=O)=O)cc1,4.37
14,NC(=O)c1cccc(Nc2nccc(Nc3cccc(F)c3)n2)c1,1.21
15,COc1cc2ncn(-c3cc(OCc4ccccc4S(C)(=O)=O)c(C#N)s3)c2cc1OC,4.78
16,CCS(=O)(=O)c1ccc(OC)c(Nc2ncc(-c3cccc(OC)c3)o2)c1,-2.17
17,CS(=O)(=O)Nc1cccc(-c2ccc3c(NC(=O)C4CC4)n[nH]c3c2)c1,1.38

# Target: SRSF protein kinase 3 (Homo sapiens) (UniProt Q9UPE1);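 further: mean of replicate inhibition values against MSSK1 kinase, profiled within the GSK PKIS kinase inhibitor set screen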
# Sequence (Q9UPE1 whole entry): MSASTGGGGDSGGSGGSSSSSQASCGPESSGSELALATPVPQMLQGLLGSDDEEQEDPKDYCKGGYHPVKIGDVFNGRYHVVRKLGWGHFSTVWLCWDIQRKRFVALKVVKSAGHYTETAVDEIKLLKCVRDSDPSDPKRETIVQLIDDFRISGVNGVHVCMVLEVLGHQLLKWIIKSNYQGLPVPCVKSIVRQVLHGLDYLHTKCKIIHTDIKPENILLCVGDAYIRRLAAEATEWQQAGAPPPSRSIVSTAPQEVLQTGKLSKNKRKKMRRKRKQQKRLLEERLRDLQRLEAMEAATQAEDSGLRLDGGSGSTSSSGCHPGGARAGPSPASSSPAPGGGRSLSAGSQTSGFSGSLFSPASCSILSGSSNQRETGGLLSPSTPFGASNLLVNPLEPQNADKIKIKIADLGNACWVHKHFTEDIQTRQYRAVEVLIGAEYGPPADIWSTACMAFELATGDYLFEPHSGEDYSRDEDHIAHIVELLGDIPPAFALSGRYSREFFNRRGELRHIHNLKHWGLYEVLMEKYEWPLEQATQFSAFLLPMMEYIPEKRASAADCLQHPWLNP
# Details: at 0.1 µM
row,Compound,inhibition [%]
1,ON=C1CCc2cc(-c3nc(C4CCNCC4)[nH]c3-c3ccncc3)ccc21,-1.32
2,O=C1Nc2ccc(-c3cccnc3)cc2C1=Cc1cc(Br)c(O)c(Br)c1,1.44
3,CCOc1nccc2c1nc(-c1nonc1N)n2CC,0.36
4,c1ccc(Cc2nc3ccc(Nc4ncnc5ccccc45)cc3[nH]2)cc1,0.5
5,O=C(Nc1ccc(Oc2ccc3[nH]c(NC(=O)c4ccco4)nc3c2)cc1)Nc1cc(C(F)(F)F)ccc1F,2.34
6,FC(F)(F)c1ccc(-c2nn3ncccc3c2-c2ccnc(Nc3ccc4c(c3)OCCO4)n2)cc1,5.92
7,COc1cc2ncnc(Nc3ccc(C)c(O)c3)c2cc1OC,-1.99
8,c1ccc(Nc2ncc(-c3ccccc3)o2)cc1,-1.27
9,Cc1ccc(NC(=O)CC2CC2)cc1-c1ccc(C(=O)NCC2CC2)cc1,-0.32
10,OCc1ccc(-c2nc(-c3ccccn3)c(-c3ccc4c(c3)OCO4)[nH]2)cc1,1.23
11,Cc1ccc(Nc2ccnc(Nc3cccc(C(N)=O)c3)n2)cc1O,0.91
12,CN(c1ccc(NC(=O)Nc2ccc(OC(F)(F)F)cc2)cc1)c1ccnc(Nc2cccc(S(N)(=O)=O)c2)n1,-1.09
13,CN(C)C(=O)O[C@@H]1CN[C@@H](C#Cc2cc3ncnc(Nc4ccc(OCc5cccc(F)c5)c(Cl)c4)c3s2)C1,-1.41
14,NS(=O)(=O)c1ccc(Nc2cc(-c3cccc(O)c3)n[nH]2)cc1,0.13
15,Cc1ccc2c(-c3ccnc(Nc4cccc(C(F)(F)F)c4)n3)c(-c3ccccc3)nn2n1,0.34
16,COC(=O)Nc1nc2cc(Oc3ccc(NC(=O)Nc4cccc(Br)c4)cc3)ccc2[nH]1,-0.78
17,N#Cc1c(NC(=O)c2ccccc2F)sc2c1CCCC2,-1.34

row,Compound,inhibition [%]
1,CN(C)CCCn1c(-c2nonc2N)nc2cnccc21,-1.86
2,NS(=O)(=O)c1ccc(-c2cc3ccncc3cc2OCc2ccccc2)cc1,-2.09
3,NS(=O)(=O)c1cccc(-c2cc3ccncc3cc2OCc2ccccc2)c1,-0.37
4,N#Cc1cccc(Nc2nccc(-c3cnn4ncccc34)n2)c1,0.24
5,COc1cccc(-n2nc(C)c3c(N/N=C(\C)c4ccncc4)ncnc32)c1,-0.29
6,Oc1cccc(-c2nc(-c3ccccc3)[nH]c2-c2ccncc2)c1,1.08
7,COc1cccc(-n2ncc3c(N/N=C/c4ccc(C)cc4)ncnc32)c1,3.27
8,COc1cccc(-n2ncc3c(N/N=C/c4ccc(S(C)(=O)=O)cc4)ncnc32)c1,-0.64
9,NC(=O)c1sc(-n2cnc3ccccc32)cc1OCc1ccccc1Br,-0.27
10,Cc1cc(O)cc(C)c1/C=C/c1cncc(C(=O)N(C)C)c1,1.6
11,COc1cc(/C=N/Nc2ncnc3c2cnn3C(C)C)ccc1O,-2.39
12,NS(=O)(=O)c1ccc(N/N=C2\C(=O)Nc3ccc(Cl)cc32)cc1,-0.26
13,Cc1cc(Cl)cc2c1NC(=O)C2=NNc1ccc(S(N)(=O)=O)cc1,0.26
14,NC(=O)c1cccc(Nc2nccc(Nc3cccc(F)c3)n2)c1,-1.02
15,COc1cc2ncn(-c3cc(OCc4ccccc4S(C)(=O)=O)c(C#N)s3)c2cc1OC,0.72
16,CCS(=O)(=O)c1ccc(OC)c(Nc2ncc(-c3cccc(OC)c3)o2)c1,0.87
17,CS(=O)(=O)Nc1cccc(-c2ccc3c(NC(=O)C4CC4)n[nH]c3c2)c1,-2.12
